Inconclusive results are not listed. The source made the active and inactive calls. Calls follow the shape of the dose curve; as a rule, active = well fitted inhibition curve with a large enough effect; inconclusive = small, poorly fitted or top-dose-only effect; inactive = flat fitted curve, though single readings scatter.
Each compound was assayed against Ubiquitin carboxyl-terminal hydrolase 1 (Homo sapiens) (UniProt O94782) (assay: Inhibitors of USP1/UAF1: Pilot qHTS (AID 504865; also: nearly all actives have a fitted effect of over 35% in size;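 as to activity change, negative = inhibition: rhodamine fluorescence freed from ubiquitin-rhodamine substrate followed over time; top concentration of the series differs between compounds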)). Conditions: purified USP1/UAF1, Ub-rhodamine cleavage fluorescence; series mostly up to 114 µM; activity change, negative = inhibition: at the top concentration.
Ubiquitin carboxyl-terminal hydrolase 1 (Homo sapiens), sequence (O94782 whole entry, looked up): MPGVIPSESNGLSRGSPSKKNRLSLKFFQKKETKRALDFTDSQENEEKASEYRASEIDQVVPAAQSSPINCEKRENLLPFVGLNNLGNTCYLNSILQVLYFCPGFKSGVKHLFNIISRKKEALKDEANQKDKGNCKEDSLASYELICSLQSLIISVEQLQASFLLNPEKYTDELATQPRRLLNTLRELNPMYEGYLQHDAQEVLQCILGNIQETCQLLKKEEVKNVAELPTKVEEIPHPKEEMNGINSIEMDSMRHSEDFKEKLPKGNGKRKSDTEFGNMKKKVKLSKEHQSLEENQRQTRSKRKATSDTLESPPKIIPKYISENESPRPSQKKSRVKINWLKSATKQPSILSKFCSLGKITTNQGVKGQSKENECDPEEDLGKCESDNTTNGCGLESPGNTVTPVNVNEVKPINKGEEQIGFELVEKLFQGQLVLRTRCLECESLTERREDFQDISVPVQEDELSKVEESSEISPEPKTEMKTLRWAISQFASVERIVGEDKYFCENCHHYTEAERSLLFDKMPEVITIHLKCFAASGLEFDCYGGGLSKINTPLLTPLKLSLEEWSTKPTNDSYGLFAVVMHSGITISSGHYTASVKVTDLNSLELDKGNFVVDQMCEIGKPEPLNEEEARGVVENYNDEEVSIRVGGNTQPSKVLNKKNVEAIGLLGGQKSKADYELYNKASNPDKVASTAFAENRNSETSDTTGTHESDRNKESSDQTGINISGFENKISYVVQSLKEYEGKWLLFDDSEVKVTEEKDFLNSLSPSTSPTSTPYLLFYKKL
Procedure, shortened: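 USP1/UAF1 complex (1nM) preincubated with compound 15 min at room temperature, then Ub-Rho substrate (150nM final) added. Fluorescence read kinetically at 480/540 nm, 6 reads every 60 seconds. Buffer: 50mM HEPES pH 7.8, 0.5mM EDTA, 0.1 mg/ml BSA, 1mM TCEP, 0.01% Tween-20.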
% is scaled to controls: 0 for no effect and ±100 for the full control effect; potency is read from the fitted curve at half-maximal effect.

| Compound | activity change, negative = inhibition | Potency |
| --- | --- | --- |
| C=CCOc1ccc(CC(=O)O)cc1Cl | -5.02% (inactive) |  |
| CCCCC[C@H](O)/C=C/[C@@H]1[C@H]2C/C(=C/CCCC(=O)O)O[C@H]2C[C@H]1O | -8.1% (inactive) |  |
| COc1cc2c(cc1OC)[C@@H](Cc1cc(OC)c(OC)c(OC)c1)[N+](C)(CCCOC(=O)CC/C=C/CCC(=O)OCCC[N+]1(C)CCc3cc(OC)c(OC)cc3[C@H]1Cc1cc(OC)c(OC)c(OC)c1)CC2 (stereo not given in full) | -6.61% (inactive) |  |
| C=CC(=O)O | -0.804% (inactive) |  |
| O=C1c2ccccc2CN2C(=O)c3ccccc3CN12 | -8.04% (inactive) |  |
| CCCOC(=O)c1ccccc1O | -2.68% (inactive) |  |
| CCC(C)[C@@H](N)C(=O)O (stereo not given in full) | 1.41% (inactive) |  |
| CC(O)CN(C)C (stereo not given) | -7.91% (inactive) |  |
| CCCc1nc(C(C)(C)O)c(C(=O)OCc2oc(=O)oc2C)n1Cc1ccc(-c2ccccc2-c2nn[nH]n2)cc1 | -12.5% (inactive) |  |
| Cc1ccccn1 | -2.33% (inactive) |  |
| Cc1cccc(Nc2ncccc2C(=O)O)c1C | -10.3% (inactive) |  |
| COc1ccc(/C=C/C(=O)O)cc1 | -7.63% (inactive) |  |
| CCOC(=O)c1c[nH]c2cc(OCC(C)C)c(OCC(C)C)cc2c1=O | -6.26% (inactive) |  |
| c1ccc2c(c1)Sc1ccccc1N2CCN1CCCC1 | -5.5% (inactive) |  |
| Cc1cc(-c2ccc(N=Nc3c(S(=O)(=O)O)cc4cc(S(=O)(=O)O)cc(N)c4c3O)c(C)c2)ccc1N=Nc1c(S(=O)(=O)O)cc2cc(S(=O)(=O)O)cc(N)c2c1O |  | 8.91 µM (active) |
| CCCc1ccc(C(=O)O)cc1 | -0.983% (inactive) |  |
| CN1CCc2c(c3ccccc3n2Cc2ccccc2)C1 | -10.2% [at 54.9 µM] (inactive) |  |
| CC(=O)Oc1cc(C(F)(F)F)ccc1C(=O)O | -0.994% [at 54.9 µM] (inactive) |  |
| COC1=C(OC)C(=O)C(C/C=C(\C)CC/C=C(\C)CC/C=C(\C)CC/C=C(\C)CC/C=C(\C)CC/C=C(\C)CC/C=C(\C)CC/C=C(\C)CC/C=C(\C)CCC=C(C)C)=C(C)C1=O | -7.42% (inactive) |  |
| N=C(N)n1cccn1 | -0.943% (inactive) |  |

| Compound | activity change, negative = inhibition | Potency |
| --- | --- | --- |
| Cc1ncc(C[n+]2csc(CCOP(=O)(O)O)c2C)c(N)n1 | -5.84% (inactive) |  |
| FCOC(C(F)(F)F)C(F)(F)F | 3.06% (inactive) |  |
| CS(=O)(=O)OCC(O)C(O)COS(C)(=O)=O (stereo not given) | 2.25% (inactive) |  |
| CC(=O)Oc1cccc2c1C(=O)c1c(OC(C)=O)cc(C(=O)O)cc1C2=O | 9.64% (inactive) |  |
| O=C(CCCN1CCC(C(=O)c2ccc(F)cc2)CC1)c1ccc(F)cc1 | -8.71% (inactive) |  |
| FC(F)(F)C(F)(F)C(F)(F)C(F)(F)C(F)(F)C(F)(F)F | -6.87% (inactive) |  |
| O=C(NCCNCC(O)COc1ccc(O)cc1)N1CCOCC1 (stereo not given) | -5.18% (inactive) |  |
| CCCC(=O)O | -5.79% (inactive) |  |
| CCCCCCCCCCCC(=O)N(CCO)CCO | -14.5% (inactive) |  |
| O=C(O[C@H]1CN2CCC1CC2)N1CCc2ccccc2[C@@H]1c1ccccc1 | 1.77% (inactive) |  |
| O=c1[nH]c(=O)n([C@H]2C[C@H](O)[C@@H](CO)O2)cc1/C=C/Br | -7.66% (inactive) |  |
| COc1ccc2c(=O)c(C)c(-c3ccccc3)oc2c1CN(C)C | -7.13% (inactive) |  |
| OCCCNc1ccccc1 | -3.21% (inactive) |  |
| C(=C\c1ccncc1)/c1ccccc1 | -6.83% (inactive) |  |
| NC(=O)[C@@H]1CCCN1C(=O)[C@H](Cc1cnc[nH]1)NC(=O)[C@@H]1CCC(=O)N1 | -4.57% (inactive) |  |
| O=P(O)(O)OC[C@H](O)CO | 2.45% (inactive) |  |
| C=CCN1CCCC1CNC(=O)c1cc(S(N)(=O)=O)cc(OC)c1OC (stereo not given) | -0.641% (inactive) |  |
| COC(=O)CC[C@H](N)C(=O)O | -7.13% (inactive) |  |
| CN1CCCC(CN2c3ccccc3Sc3ccccc32)C1 (stereo not given) | -3.09% (inactive) |  |
| CC1CCC(NC(=O)N(CCCl)N=O)CC1 (stereo not given) | 7.05% (inactive) |  |

Reference: PubChem BioAssay (NCATS)
